Bioassay records from PubChem BioAssay.
ClpP mod = qHTS Assay for Activators of ClpP. ATP-dependent Clp protease proteolytic subunit (Bacillus subtilis (strain 168)), P80244. purified B. subtilis ClpP, FRET peptide cleavage, 20 min. AID 651965, 2013. 1.9% of 340,000 active. Potency, µM (series often up to 57.5 µM), for inactives: at the top dose activity change, negative = active; active means well fitted falling curve with a large enough effect; inconclusive means small, poorly fitted or top-dose-only effect; inactive means no such curve, though single readings can be large or run the other way; further: potency means the concentration at half of the fitted maximal effect; the source files actives as falling curves though it sought activators and does not explain the sign; nearly all actives have a fitted effect of over 65% in size
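Purified B. subtilis ClpP, 10 microg/mL final in Tris/HCl pH8 with KCl, BSA, glycerol and Tween-20, cleaved an Abz/nitrotyrosine-quenched decapeptide. Fluorescence (ex 320, em 430) was read at 0 and 20 min at room temperature. Delta was normalized to 5.8 microM ADEP and DMSO/no-enzyme controls.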
p53 reactivation = mutant p53 re-activation in reporter cells; Potency, µM (series often up to 92.2 µM), inactives show at the top dose activity change, positive = activation, usual class: activators; AID 504706; H1299 p53-A138V BP100-luciferase reporter, luminescence, 24 h; 0.063% of 320,000 active; active means well fitted activation curve with a large enough effect; inconclusive means small, poorly fitted or top-dose-only effect; inactive means no such curve, though single readings can be large or run the other way; further: potency means the concentration at half of the fitted maximal effect; % of control where 0% means no effect; nearly all actives have a fitted effect of over 45% in size
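H1299 (p53-null), stable ts p53-A138V + BP100-Luc; 1000 cells/well, Opti-MEM/10% FBS; cpd 4 pt, 1:5; 24 h, 37 deg C, 5% CO2; detection reagent 10 min RT; luminescence.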
KCNH2 3.1 inh = KCNH2 3.1 (human) potassium channel inhibition; U2OS KCNH2 3.1, thallium flux FluxOr; stronger effect = lower value; activity change, % (tested at about 1.8 µM); 0.95% of 340,000 active; AID 720553;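 active means maximum activity change below -70%; inconclusive means maximum activity change from -70% to -50%; inactive means maximum activity change above -50%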;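 further: thallium influx rate constant from kinetic fluorescence after stimulation buffer; on the % scale 0 is the no-effect control and ±100 the full control effect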
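Thallium flux via FluxOr fluorescence (Red40 quencher, 45 min loading) in U2OS cells virally expressing the KCNH2 3.1 isoform (1.77 x 10^8 /mL virus, overnight at 37 C). Rate constants from 2-min kinetic reads post-stimulation, normalised to positive and negative controls.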
TRPV1 agonist = agonists of human vanilloid receptor 1 (TRPV1); TRPV1-expressing cells, Fluo-8 calcium influx, agonist mode; activation, % at 8.33 µM; 0.19% of 320,000 active; AID 540275; in the data active means activation above about 80%; inconclusive means between about 30% and that limit; further: 0% is about no effect
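Cells expressing TRPV1 were dye-loaded with Fluo-8 and read kinetically: 10 s baseline, 3 min after compound (agonist portion), then 2 min after EC20 capsaicin (allosteric enhancer portion). Calcium-bound dye fluorescence at 480/520 nm.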
KCNH2 WT inh = inhibitors of human wildtype KCNH2 potassium channel | Q12809 | activity change, % at 1.84 µM | 0.37% of 340,000 active | U2OS, BacMam KCNH2, thallium flux FluxOr; stronger effect = lower value;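 active means maximum activity change below -70%; inconclusive means maximum activity change between -70% and -50%; inactive means maximum activity change above -50%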; further: on the % scale 0 is the no-effect control and ±100 the full control effect
Target sequence (Q12809 whole entry, looked up): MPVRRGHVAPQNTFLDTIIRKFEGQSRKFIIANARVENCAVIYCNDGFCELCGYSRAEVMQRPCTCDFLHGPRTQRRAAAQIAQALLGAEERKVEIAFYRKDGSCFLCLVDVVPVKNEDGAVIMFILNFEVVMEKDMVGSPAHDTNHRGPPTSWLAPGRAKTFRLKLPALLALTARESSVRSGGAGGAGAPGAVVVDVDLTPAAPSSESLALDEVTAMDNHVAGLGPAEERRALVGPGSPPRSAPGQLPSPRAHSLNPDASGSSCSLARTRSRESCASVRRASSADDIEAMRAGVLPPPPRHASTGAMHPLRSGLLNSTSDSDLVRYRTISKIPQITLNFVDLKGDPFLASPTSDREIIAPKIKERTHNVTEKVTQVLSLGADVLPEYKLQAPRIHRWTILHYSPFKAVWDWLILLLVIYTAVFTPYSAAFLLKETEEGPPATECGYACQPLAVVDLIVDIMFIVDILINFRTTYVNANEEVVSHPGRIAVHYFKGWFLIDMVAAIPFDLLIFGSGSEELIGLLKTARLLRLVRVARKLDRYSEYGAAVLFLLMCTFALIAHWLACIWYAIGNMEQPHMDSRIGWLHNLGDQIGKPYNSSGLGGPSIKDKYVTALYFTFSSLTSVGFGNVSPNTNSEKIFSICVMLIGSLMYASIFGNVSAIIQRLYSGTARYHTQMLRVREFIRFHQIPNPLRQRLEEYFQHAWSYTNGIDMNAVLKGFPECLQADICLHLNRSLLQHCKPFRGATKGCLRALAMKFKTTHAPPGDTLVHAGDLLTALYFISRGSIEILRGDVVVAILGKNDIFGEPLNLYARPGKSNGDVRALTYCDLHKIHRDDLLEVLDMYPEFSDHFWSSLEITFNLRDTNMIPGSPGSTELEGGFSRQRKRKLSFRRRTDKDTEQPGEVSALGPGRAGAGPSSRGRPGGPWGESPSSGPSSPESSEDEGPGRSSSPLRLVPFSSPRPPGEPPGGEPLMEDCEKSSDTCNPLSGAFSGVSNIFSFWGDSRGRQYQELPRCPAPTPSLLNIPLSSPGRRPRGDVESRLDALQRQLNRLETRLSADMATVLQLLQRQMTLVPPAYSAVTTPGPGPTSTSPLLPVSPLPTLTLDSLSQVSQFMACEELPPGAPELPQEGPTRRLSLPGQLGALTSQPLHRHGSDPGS
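U2OS cells transduced with wild-type KCNH2 virus are loaded with FluxOr dye for 45 min, and thallium flux is measured in kinetic reads before and after stimulation buffer. Rate constants are normalized to DMSO controls.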
TRPV1 PAM = enhances activation of the human vanilloid receptor TRPV1; Q8NER1; TRPV1-expressing cells, Fluo-8 calcium influx, capsaicin EC20 potentiation; potentiation, % at 8.33 µM; 0.02% of 320,000 active; AID 540277; in the data active means potentiation above about 80%; inconclusive means between about 30% and that limit; further: 0% is about no effect
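Fluo-8 calcium influx in TRPV1-expressing cells, kinetic read (ex 480/em 520 nm). Compound added and read 3 min for agonist activity, followed by capsaicin at EC20 final and 2 min further read for enhancement.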
An asterisk follows results filed as active; ? = inconclusive; / = no result given; ! = not confirmed by another sample. Most compounds without a hit are left out; they make up all but 2.6% or so of the library.

SMILES | ClpP mod | p53 reactivation | KCNH2 3.1 inh | TRPV1 agonist | KCNH2 WT inh | TRPV1 PAM
Cc1cccc(NC(=O)CSc2c(C)cnc3c2c(=O)n(C)c(=O)n3C)c1C | 2.0% | / | / | / | / | /
COC(=O)c1ccc2c(=O)n(CCCCCC(=O)NCc3ccc(OC)cc3)c(=O)[nH]c2c1 | -14.8% | / | / | / | / | /
COc1ccc2oc(C(=O)OCC(=O)N(C)Cc3ccccc3)c(C)c2c1 | 28.2µM* | -3.1% | -19.4 | 2.0 | 1.3 | 7.1
COc1cc(OC)c(NC(=O)c2ccc3c(SCC(=O)O)c4c(nc3c2)CCCC4)cc1Cl | 0.2% | -1.8% | -104.5* | 1.5 | 4.0 | -1.5
CCOc1ccc(N(C)S(=O)(=O)c2ccc3c(c2)CCCN3C(C)=O)cc1 | 1.4% | / | / | / | / | /
OCCN1CCN(c2nc(NCc3ccco3)c3ccccc3n2)CC1 | ? | 0.3% | -19.3 | -5.5 | 17.7 | 8.0
CCOC(=O)C1(CCOc2ccccc2)CCN(Cc2ccc(OC)c(O)c2)CC1 | -0.1% | 16.5% | -111.6* | 0.9 | -76.9* | ?
Cc1ccc(Cn2c(=O)c3cccnc3n(CC(=O)Nc3cccc(C(F)(F)F)c3)c2=O)cc1 | 31.6µM*! | -9.7% | 2.8 | -6.9 | -0.4 | 25.0
CCC(=O)N(CCc1ccccc1)Cc1cc2cc3c(cc2[nH]c1=O)OCO3 | 14.1µM* | -1.2% | -5.9 | -5.5 | 13.1 | -16.3
Cc1ccc(S(=O)(=O)N2CCN(c3ccnc4cc(Cl)ccc34)CC2)cc1 | ? | -2.3% | -102.4* | 2.3 | -36.4 | 4.2
CC1Cn2cc(C(=O)Nc3cccc(C(F)(F)F)c3)c(=O)c3c(Cl)ccc(c32)O1 (configuration not stated) | -1.6% | / | / | / | / | /
O=C(c1cc(COc2ccc(F)c(F)c2)on1)N1CCN(C2CCCCC2)C(=O)C1 | 0.2% | 3.1% | -125.4* | 22.9 | -6.4 | -23.8
Cc1ccc(C(=O)c2c(C)oc3c2C(=O)C(=O)c2ccccc2-3)cc1 | 1.3% | -10.6% | -5.4 | -9.6 | -1.4 | -2.6
NS(=O)(=O)c1ccc(N=Nc2c(-c3ccccc3)[nH]n(-c3nc(-c4ccccc4)cs3)c2=O)cc1 | -2.0% | 17.2% | -84.2* | 0.9 | -33.2 | 1.1
CCOc1cc(C=C(C#N)C#N)ccc1Oc1ccc([N+](=O)[O-])cn1 | -2.0% | -5.1% | 7.3 | 3.8 | 4.3 | 5.3
COc1cccc(-c2noc(CCCC(=O)NCc3ccco3)n2)c1 | -1.0% | / | / | / | / | /
N#Cc1ccc(C(=O)CSc2n[nH]c(=O)n2Cc2ccco2)cc1 | 28.2µM* | 1.4% | -10.9 | 0.6 | -2.5 | -4.8
OCC1(CCOc2ccccc2)CCN(CC2=Cc3cc(Cl)ccc3OC2)CC1 | / | 0.0% | -72.1* | 1.5 | -32.7 | -4.8
CCn1nc(-c2ccc(C)cc2)nc2c(=O)n(C)c(=O)nc1-2 | -2.5% | / | / | / | / | /
CC(C)Oc1cccc(-c2cc(C(=O)NC(=S)N(C)c3ccccc3C(=O)O)c3ccccc3n2)c1 | 6.31µM* | 16.8% | -4.1 | 2.7 | 21.6 | 6.6
N#Cc1c(N)c(C#N)c(-c2ccc(O)cc2)c2c1CCCC2 | 22.4µM* | -4.4% | 9.7 | -3.6 | 3.0 | -7.3
C(#CC12CC3CC(CC(C3)C1)C2)CN1CCOCC1 | -0.1% | 2.1% | 2.5 | ? | -102.8* | -22.1
O=c1c2c(nc3c(-c4ccc(Cl)cc4)c[nH]n13)CCCC2 | 14.1µM* | 7.8% | 0.7 | 27.5 | -19.6 | -11.5
COc1ccccc1-c1nnc2sc(-c3ccc(N(C)C)cc3)nn12 | 25.1µM* | 15.8% | -7.9 | 0.8 | -9.9 | 16.9
O=C(N/N=C/c1ccc(Cl)cc1)c1n[nH]c2c1CCCC2 | / | ? | -4.6 | ? | -6.1 | -16.1
CC(C)OCCCNC(=O)C1CCC(CNS(=O)(=O)c2ccccc2)CC1 (configuration not stated) | 0.3% | -9.2% | -85.0* | -0.9 | 4.7 | 5.7
COc1cc(CN2CCN(CCc3ccccc3)C(CCO)C2)cc(OC)c1 (configuration not stated) | 31.6µM* | 4.9% | -8.1 | 5.6 | 51.0 | -7.7
Cc1cccnc1NC(=O)Nc1cccc2ccccc12 | 25.1µM* | 6.1% | 27.2 | -2.4 | 14.5 | -9.2
